Source: PubChem BioAssay (Tox21)
Inconclusive results are not listed. Activity calls are given as the source filed them. Unless noted, calls come from the whole dose curve; as a rule, active = well fitted curve in the direction sought with a large enough effect in the repeat runs; inconclusive = weak or mixed curves; inactive = no such curve, though single readings can be large; an effect the other way counts as inactive or inconclusive.

Assays:
[1] = qHTS assay to identify small molecule agonists of the AP-1 signaling pathway - cell viability counter screen (AID 1159525; calls by dose curve; note: nearly all actives have a fitted effect of over 55% in size; note: potency is the fitted concentration of half-maximal effect)
Outline: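 Intracellular ATP by Cell Titer Glo luminescence (30 min, RT) in the same ME-180 AP-1-bla wells after the 5 h compound exposure at 37 °C. Normalised to tetra n-octyl ammonium bromide and DMSO controls.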

[2] = target: Nuclear receptor subfamily 1 group I member 3 (Homo sapiens) (UniProt Q14994); assay: qHTS assay to identify small molecule antagonists of the constitutive androstane receptor (CAR) signaling pathway (AID 1224838); note: nearly all actives have a fitted effect of over 40% in size; note: potency is the fitted concentration of half-maximal effect
Outline: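 Inhibition of CITCO-driven (50 nM final) CYP2B6 reporter expression is measured in HepG2 cells stably carrying hCAR. Fifteen compound concentrations are applied for 24 h at 37 C, followed by luciferase luminescence.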

[3] = qHTS assay to identify small molecule agonists of the estrogen related receptor signaling pathway with the pleiotropic PPARgamma coactivator (PGC) from Tox21 10K library (AID 1224842); note: % is set by controls: 0 for no effect and ±100 for the full control effect; nearly all actives have a fitted effect of over 15% in size
Outline: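 Luminescence from One-Glo (30 min, room temperature) measured after PGC/ERR cells had 18 h at 37 C with pinned compound (23 nL in DMSO). Cells had been seeded at 2,000 per well and pre-incubated 6 h.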

[4] = A CellTox Green Cytotoxicity Assay to monitor cytotoxicity in HEK293 cells - 40 hour (AID 1224871); note: nearly all actives have a fitted effect of over 45% in size; note: potency is the fitted concentration of half-maximal effect
Outline: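 Real-time, in one plate: 600 HEK293 cells/well with dead-cell DNA dye, pinned compound after 5 h, 37 C incubation over 40 h; viable cells give no appreciable fluorescence.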

[5] = A CellTox Green Cytotoxicity Assay to monitor cytotoxicity in HepG2 cells - 16 hour (AID 1224876); note: nearly all actives have a fitted effect of over 45% in size; note: potency is the fitted concentration of half-maximal effect
Outline: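 Cytotoxicity was tracked as dead-cell DNA fluorescence in HepG2 cells treated with test compounds at 37 C; each time-point value comes from one kinetic series spanning 0, 8, 16, 24, 32 and 40 h.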

[6] = qHTS RealTime-Glo MT Cell Viability Assay in HepG2 cells - 32 hour (AID 1224877); note: nearly all actives have a fitted effect of over 55% in size; note: potency is the fitted concentration of half-maximal effect
Outline: (§1)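 Tox21 10K library screened in qHTS format on HepG2 cells carrying RealTime-Glo reagents. Compounds were added after a 5 h preincubation, and the luminescent signal from continuous culture was measured repeatedly during 40 h treatment.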

[7] = qHTS RealTime-Glo MT Cell Viability Assay in HEK293 cells - 0 hour (AID 1224880); note: top concentration of the series differs between compounds; % is set by controls: 0 for no effect and ±100 for the full control effect; nearly all actives have a fitted effect of over 45% in size
Outline: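 Kinetic, non-lysing viability readout. Seed HEK293 (600/well) with reagent, incubate 5 h at 37 C/5% CO2, pin 23 nL compound in DMSO, incubate at 37 C, read luminescence at 0, 8, 16, 24, 32, 40 h.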

[8] = qHTS assay to identify small molecule antagonists of the androgen receptor (AR) signaling pathway using the MDA cell line in the presence of 0.5 nM R1881 - cell viability counter screen (AID 1259242); note: nearly all actives have a fitted effect of over 45% in size; note: potency is the fitted concentration of half-maximal effect
Outline: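 Cells seeded at 3,000/well and allowed 5 hr at 37C, 0% CO2 before compound transfer and R1881 (0.5 nM final) addition; 16 hr later, live-cell protease fluorescence indicated cytotoxicity.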

[9] = qHTS assay to identify small molecule agonists of the sonic hedgehog signaling (Shh) pathway - cell viability counter screen (AID 1259366); note: nearly all actives have a fitted effect of over 50% in size; note: potency is the fitted concentration of half-maximal effect
Outline: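 CellTiter-Fluor fluorescence read-out, 1 hr at 37C, added after 23hr compound exposure. Cells: 3T3 Gli1-Luc, an NIH/3T3 clone with stably integrated Gli1-Luc reporter, plated 4hr before compound.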

[10] = qHTS assay to identify small molecule antagonists of the sonic hedgehog signaling (Shh) pathway (AID 1259369; calls by dose curve; note: nearly all actives have a fitted effect of over 45% in size; note: potency is the fitted concentration of half-maximal effect)
Outline: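 Read-out is luminescence from a firefly luciferase gene controlled by the Gli1 response element, in 3T3Gli1-Luc cells pre-incubated 4hr then exposed to compounds and conditioned medium for 24hr.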

[11] = target: Estrogen receptor (Homo sapiens) (UniProt P03372); assay: qHTS assay to identify small molecule agonists of the estrogen receptor alpha (ER-alpha) signaling pathway in the presence of an antagonist (AID 1259383; calls by dose curve; note: top concentration of the series differs between compounds; % is set by controls: 0 for no effect and ±100 for the full control effect; nearly all actives have a fitted effect of over 15% in size)
Outline: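 Luminescent ERE-luciferase reporter, VM7Luc4E2 cells (endogenous ER-alpha); 10.0nM ICI-182,780 final; 15-point compound titration; 22hr at 37C; ONE-Glo, 30min RT.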

[12] = qHTS assay to identify small molecule agonists or antagonists of the thyroid stimulating hormone receptor (TSHR) signaling pathway - wild type cell line counter screen (AID 1259384; calls by dose curve; note: % is set by controls: 0 for no effect and ±100 for the full control effect)
Outline: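 Counter screen in untransfected Hek293: compounds (15-point titration, triplicate) plus phosphodiesterase inhibitor Ro20-1724 added after 18 h plating; 30 min RT. Intracellular cAMP via competitive d2/cryptate immunoassay, 1 h incubation.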

[13] = qHTS assay to identify small molecule agonists of the estrogen receptor alpha (ER-alpha) signaling pathway in the presence of an antagonist - cell viability counter screen (AID 1259386);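 note: cells exposed to compounds for 22 h at 37 °C before the viability read; nearly all actives have a fitted effect of over 30% in size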; note: potency is the fitted concentration of half-maximal effect; for activity change, negative = cytotoxicity: series mostly up to about 92 µM; % is set by controls: 0 for no effect and ±100 for the full control effect
Outline: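 Using estrogen-depleted VM7Luc4E2 cells, the 15-concentration compound series was applied together with 10.0nM ICI-182,780 and incubated 22hr at 37C/5% CO2. Cell viability was then scored by CellTiter-Fluor.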

[14] = qHTS assay to identify small molecule agonists of the TGF-beta/Smad signaling pathway (AID 1346859; active = well fitted activation curve with a large enough effect in the signal ratio in the repeat runs, not every such curve was filed as active; the % refers to the signal ratio; note: series mostly up to about 77 µM; % is set by controls: 0 for no effect and ±100 for the full control effect)
Outline: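 Read-out: fluorescence at 460 and 530 nm (405 nm excitation) after a 2 hr room-temperature incubation with beta-lactamase FRET substrate. SBE-bla HEK 293T cells had been treated with test compounds for 5 hr at 37 C.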

[15] = target: Cytochrome P450 2C19 (Homo sapiens) (UniProt P33261); assay: Cytochrome P450 Family 2 Subfamily C Member 19 (CYP2C19) small molecule antagonists: luciferase reporter qHTS assay (AID 1671197); note: potency is the fitted concentration of half-maximal effect; nearly all actives have a fitted effect of over 65% in size
Outline: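 First, compounds are pinned into enzyme-substrate mix and held 10 min at room temperature. Second, NADPH regeneration solution is added and plates incubate 1 h at 37C. Third, detection reagent is added and luminescence read after 20 min.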

[16] = target: Voltage-gated inwardly rectifying potassium channel KCNH2 (Homo sapiens) (UniProt Q12809); assay: Human Ether-a-go-go-Related Gene (hERG) channel small molecule antagonists: fluorescence cell-based qHTS assay (AID 1671200); note: nearly all actives have a fitted effect of over 50% in size; note: potency is the fitted concentration of half-maximal effect
Outline: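 Read-out: thallium influx as a surrogate for potassium, tracked as fluorescence (480 nm ex/540 nm em) every second for 2 min after Stimulus Buffer addition in dye-loaded hERG-U2OS cells.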

Aromatase (Homo sapiens) = Aromatase (Homo sapiens) (UniProt P11511); assay: qHTS assay to identify aromatase inhibitors (AID 743083); note: nearly all actives have a fitted effect of over 55% in size; note: potency is the fitted concentration of half-maximal effect; for activity, negative = inhibition: series mostly up to about 70 µM; % is set by controls: 0 for no effect and ±100 for the full control effect
[17] = qHTS RealTime-Glo MT Cell Viability Assay in HepG2 cells - 0 hour (AID 1224889); note: % is set by controls: 0 for no effect and ±100 for the full control effect; nearly all actives have a fitted effect of over 50% in size
Outline: as §1

[18] = qHTS assay to identify small molecule antagonists of the TGF-beta/Smad signaling pathway - cell viability counter screen (AID 1346824); note: nearly all actives have a fitted effect of over 50% in size; note: potency is the fitted concentration of half-maximal effect
Outline: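 Cytotoxicity counter-screen run in the same wells as the beta-lactamase Smad reporter read: CellTiter-Glo luminescence after 30 min at room temperature. HEK 293T SBE-bla cells had 5 hr compound exposure at 37 C with TGF-beta1 (0.25 ng/mL stock).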

[19] = qHTS assay to identify small molecule agonists of the TGF-beta/Smad signaling pathway - cell viability counter screen (AID 1346829)
Outline: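 HEK 293T SBE-bla line, 5 hr compound exposure at 37 C, multiplexed CellTiter-Glo viability read by luminescence.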

Chain of Aromatase (Homo sapiens) (P11511 whole entry, looked up): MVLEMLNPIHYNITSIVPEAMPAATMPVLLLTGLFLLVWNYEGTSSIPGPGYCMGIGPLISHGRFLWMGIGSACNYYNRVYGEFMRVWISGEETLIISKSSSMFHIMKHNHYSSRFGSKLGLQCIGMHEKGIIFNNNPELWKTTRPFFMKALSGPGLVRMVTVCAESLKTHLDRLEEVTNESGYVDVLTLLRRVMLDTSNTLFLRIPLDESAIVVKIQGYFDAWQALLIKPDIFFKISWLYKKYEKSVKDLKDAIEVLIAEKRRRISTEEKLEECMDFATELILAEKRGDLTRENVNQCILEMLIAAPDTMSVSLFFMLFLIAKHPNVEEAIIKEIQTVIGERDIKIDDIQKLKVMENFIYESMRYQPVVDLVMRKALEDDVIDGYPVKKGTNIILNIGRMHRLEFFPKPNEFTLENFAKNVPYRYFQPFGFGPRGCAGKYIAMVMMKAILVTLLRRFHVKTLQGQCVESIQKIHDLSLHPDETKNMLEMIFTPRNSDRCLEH
Chain of Cytochrome P450 2C19 (Homo sapiens) (P33261 whole entry, looked up): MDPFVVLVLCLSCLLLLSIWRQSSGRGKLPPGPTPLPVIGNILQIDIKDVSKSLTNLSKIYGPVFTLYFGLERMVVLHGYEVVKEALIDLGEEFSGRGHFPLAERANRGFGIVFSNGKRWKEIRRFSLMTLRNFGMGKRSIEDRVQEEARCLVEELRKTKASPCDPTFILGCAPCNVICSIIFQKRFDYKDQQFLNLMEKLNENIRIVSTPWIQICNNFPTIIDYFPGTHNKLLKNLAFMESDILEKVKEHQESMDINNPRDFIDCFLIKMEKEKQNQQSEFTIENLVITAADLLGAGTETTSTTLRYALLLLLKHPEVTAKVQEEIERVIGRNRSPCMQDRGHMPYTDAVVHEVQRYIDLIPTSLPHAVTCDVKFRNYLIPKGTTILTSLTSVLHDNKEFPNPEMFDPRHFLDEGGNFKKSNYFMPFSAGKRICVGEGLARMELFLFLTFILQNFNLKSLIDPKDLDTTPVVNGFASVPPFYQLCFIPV
Chain of Nuclear receptor subfamily 1 group I member 3 (Homo sapiens) (Q14994 whole entry, looked up): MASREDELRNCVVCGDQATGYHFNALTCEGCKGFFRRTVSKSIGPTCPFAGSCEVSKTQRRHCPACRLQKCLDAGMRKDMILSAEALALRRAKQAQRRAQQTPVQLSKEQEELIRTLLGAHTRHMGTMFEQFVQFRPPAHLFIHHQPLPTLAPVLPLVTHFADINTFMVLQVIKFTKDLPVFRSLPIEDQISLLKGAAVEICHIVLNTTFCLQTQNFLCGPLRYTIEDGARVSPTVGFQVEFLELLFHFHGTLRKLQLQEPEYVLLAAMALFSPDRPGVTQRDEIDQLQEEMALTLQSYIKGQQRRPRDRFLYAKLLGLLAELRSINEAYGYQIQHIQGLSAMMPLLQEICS
Chain of Voltage-gated inwardly rectifying potassium channel KCNH2 (Homo sapiens) (Q12809 whole entry, looked up): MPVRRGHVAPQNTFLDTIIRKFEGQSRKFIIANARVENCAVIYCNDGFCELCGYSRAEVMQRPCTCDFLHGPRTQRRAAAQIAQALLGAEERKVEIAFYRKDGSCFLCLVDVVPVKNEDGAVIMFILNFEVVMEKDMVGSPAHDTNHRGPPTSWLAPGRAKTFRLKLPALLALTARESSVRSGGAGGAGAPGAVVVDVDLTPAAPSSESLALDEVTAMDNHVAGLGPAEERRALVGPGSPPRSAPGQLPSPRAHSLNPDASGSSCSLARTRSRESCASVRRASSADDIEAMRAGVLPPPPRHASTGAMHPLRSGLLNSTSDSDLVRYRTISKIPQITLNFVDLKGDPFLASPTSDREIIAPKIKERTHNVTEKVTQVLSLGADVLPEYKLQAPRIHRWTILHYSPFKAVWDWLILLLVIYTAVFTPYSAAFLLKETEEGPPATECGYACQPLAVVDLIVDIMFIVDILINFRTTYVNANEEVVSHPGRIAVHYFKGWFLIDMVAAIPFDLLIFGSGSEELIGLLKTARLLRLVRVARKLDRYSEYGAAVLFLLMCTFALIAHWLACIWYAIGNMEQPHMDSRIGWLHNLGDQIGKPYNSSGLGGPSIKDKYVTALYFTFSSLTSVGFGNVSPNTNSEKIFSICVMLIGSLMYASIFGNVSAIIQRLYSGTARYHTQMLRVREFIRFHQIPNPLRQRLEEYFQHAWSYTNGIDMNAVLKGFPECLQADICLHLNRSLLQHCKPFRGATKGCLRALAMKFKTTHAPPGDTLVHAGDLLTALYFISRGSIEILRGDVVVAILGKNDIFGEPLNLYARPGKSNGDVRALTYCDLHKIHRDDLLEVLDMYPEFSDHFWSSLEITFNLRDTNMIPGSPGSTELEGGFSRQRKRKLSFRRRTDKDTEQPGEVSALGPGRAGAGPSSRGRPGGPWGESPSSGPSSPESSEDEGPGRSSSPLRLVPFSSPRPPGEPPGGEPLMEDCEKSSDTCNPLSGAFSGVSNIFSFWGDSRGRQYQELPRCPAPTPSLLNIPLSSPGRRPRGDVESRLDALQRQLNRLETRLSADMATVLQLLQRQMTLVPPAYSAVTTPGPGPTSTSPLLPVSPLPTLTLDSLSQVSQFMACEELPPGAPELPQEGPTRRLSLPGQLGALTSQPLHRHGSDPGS
Chain of Estrogen receptor (Homo sapiens) (P03372 whole entry, looked up): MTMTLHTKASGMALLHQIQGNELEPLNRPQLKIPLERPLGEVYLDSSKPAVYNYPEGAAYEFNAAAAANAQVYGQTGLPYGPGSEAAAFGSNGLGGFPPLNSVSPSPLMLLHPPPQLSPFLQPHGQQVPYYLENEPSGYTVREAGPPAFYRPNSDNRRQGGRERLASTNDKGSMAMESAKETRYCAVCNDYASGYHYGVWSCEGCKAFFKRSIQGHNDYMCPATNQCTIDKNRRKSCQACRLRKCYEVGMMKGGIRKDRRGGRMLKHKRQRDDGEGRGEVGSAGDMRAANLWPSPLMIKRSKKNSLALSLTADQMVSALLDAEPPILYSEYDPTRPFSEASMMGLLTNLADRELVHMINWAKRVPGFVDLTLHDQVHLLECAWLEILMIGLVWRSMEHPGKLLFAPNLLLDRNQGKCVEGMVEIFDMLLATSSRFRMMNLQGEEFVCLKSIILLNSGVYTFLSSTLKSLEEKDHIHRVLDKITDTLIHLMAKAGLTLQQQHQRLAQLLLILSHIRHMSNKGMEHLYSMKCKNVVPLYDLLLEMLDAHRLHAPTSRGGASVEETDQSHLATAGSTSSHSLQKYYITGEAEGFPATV

O=S(=O)(C(Cl)(Cl)Cl)C(Cl)(Cl)Cl
inactive: Potency [3] | outcome [7] | outcome [11] | outcome [12] | Potency [13] | outcome [14]
active: Potency [1] 49 µM | Potency [2] 24.3 µM | Potency [4] 17.4 µM | Potency [5] 38.9 µM | Potency [6] 34.7 µM | Potency [8] 54.5 µM | Potency [9] 9.69 µM | Potency [10] 2.17 µM | Potency [15] 25.2 µM | Potency [16] 24.5 µM

CCc1cccc(CC)c1N
inactive: Potency (Aromatase (Homo sapiens))

Nc1ccc([N+](=O)[O-])cc1
active: Potency [1] 38.9 µM | Potency [4] 38.9 µM | Potency [9] 30.6 µM | Potency [10] 27.3 µM | Potency [13] 27.3 µM | Potency [15] 3.56 µM
inactive: Potency (Aromatase (Homo sapiens)) | Potency [2] | Potency [6] | outcome [7] | Potency [17] | outcome [12] | Potency [18] | outcome [19] | outcome [14]

CO/C=C(/C(=O)OC)c1ccccc1Oc1cc(Oc2ccccc2C#N)ncn1
active: Potency (Aromatase (Homo sapiens)) 41.1 µM | Potency [4] 4.9 µM | Potency [8] 24.3 µM | Potency [10] 0.327 µM | Potency [13] 21.7 µM | Potency [18] 34.7 µM | Potency [15] 2.39 µM
inactive: Potency [2] | Potency [3] | Potency [5] | outcome [11] | outcome [12] | Potency [16]

Cc1c(N)cccc1[N+](=O)[O-]
inactive: Potency (Aromatase (Homo sapiens))

Cc1ccc2nc3sc(=O)sc3nc2c1
inactive: activity, negative = inhibition [2] 67.8% [at 19 µM] | cytotoxicity increase [4] -10.2% [at 15.8 µM] | cytotoxicity increase [5] -9.02% [at 15.8 µM] | activity change, negative = cytotoxic [6] -8.61% [at 15.8 µM] | activity change, negative = cytotoxicity [7] -3.58% [at 15.8 µM] | activity change, negative = cytotoxicity [17] 15.7% [at 15.8 µM] | viability change, negative = cytotoxic [8] -14.8% [at 19 µM] | viability change, negative = cytotoxic [9] -7.48% [at 19 µM] | activity change, negative = inhibition [10] -28.1% [at 19 µM] | activation [11] -0.0346% [at 19 µM] | cAMP activity change [12] 3.67% [at 18.9 µM] | activity change, negative = cytotoxicity [13] -6.53% [at 19 µM] | viability change, negative = cytotoxic [18] 2.33% [at 15.8 µM] | activity change, negative = cytotoxicity [19] 17% [at 15.8 µM] | activation [14] -3.69% [at 15.8 µM] | activity change, negative = inhibition [16] 2.68% [at 15.8 µM]
active: Potency [15] 16.9 µM

O=C1C(I)=CC(=C(c2cc(I)c(O)c(I)c2)c2ccccc2C(=O)O)C=C1I
active: Potency [15] 13.8 µM
inactive: Potency (Aromatase (Homo sapiens)) | Potency [2] | Potency [4] | Potency [5] | Potency [6] | outcome [7] | Potency [17] | Potency [8] | Potency [9] | outcome [11] | outcome [12] | Potency [13] | Potency [18] | outcome [19] | outcome [14] | Potency [16]

Cc1nnc2n1-c1sc(CCc3ccc(CC(C)C)cc3)cc1C(c1ccccc1Cl)=NC2C (stereo not given)
active: Potency [1] 26.8 µM | Potency [4] 23.9 µM | Potency [10] 21.1 µM | Potency [16] 15.1 µM
inactive: Potency [2] | Potency [3] | Potency [5] | Potency [17] | outcome [11] | outcome [12]

Cc1cc(C(C)(C)c2ccc(O)c(C)c2)ccc1O
active: Potency (Aromatase (Homo sapiens)) 65.3 µM | Potency [9] 58.2 µM | Potency [10] 16.4 µM | Potency [15] 2.14 µM
inactive: Potency [1] | Potency [2] | Potency [3] | Potency [5] | Potency [6] | outcome [7] | Potency [17] | outcome [12] | Potency [18] | outcome [19] | outcome [14]

CCCCC(CC)COC(=O)c1ccc(C(=O)OCC(CC)CCCC)cc1 (stereo not given)
inactive: Potency (Aromatase (Homo sapiens)) | Potency [3]

O=C1OC(=O)c2c(Cl)c(Cl)c(Cl)c(Cl)c21
inactive: Potency (Aromatase (Homo sapiens)) | Potency [2]

ClC(Cl)=C(c1ccc(Cl)cc1)c1ccccc1Cl
active: Potency [15] 6.33 µM | Potency [16] 21.9 µM
inactive: Potency [1] | Potency [2] | Potency [5] | Potency [6] | outcome [7] | Potency [17] | Potency [8] | Potency [9] | Potency [10] | outcome [11] | outcome [12] | Potency [13] | Potency [18] | outcome [19]
